# Target: Hexose transporter 1 (Plasmodium falciparum) (UniProt O97467)
# Assay: ST_JUDE_LEISH: Cytotoxicity at 2uM final concentration against transgenic Leishmania Mexicana promastigotes LmPfHT that are glucose transport deficient and complemented with the Plasmodium falciparum hexose transporter. Activity is measured by DNA content using SYBR green in vitro
# Type: functional
row,SMILES,inhibition
1,Fc1ccccc1C=NNc1ccnc2cc(Cl)ccc12,7.17%
2,N#Cc1ccc(-c2ccc(C(=O)NCCCCN3CCC(n4cnc5ccccc54)CC3)cc2)cc1,3.72%
3,COC(=O)Cn1c(C2CCN(CC3CCN(C(=O)/C=C/c4ccc(Cl)c(Cl)c4)CC3)CC2)nc2ccccc21,0.62%
4,c1ccc(-c2[nH]c3ccccc3c2CN2CCC(N3CCCCC3)CC2)nc1,-0.46%
5,Cc1ccc(CNC(=O)c2ccc(CN3CCCN(Cc4ccsc4)CC3)cc2)cc1,0.79%
6,CC(C)CCN1CCC(Oc2ccc(NC(=O)c3ccc(F)cc3)cc2Cl)CC1,-4.4%
7,O=C(/C=C/c1ccc(Cl)c(Cl)c1)NCCCCCN1CCC(NC(=O)c2ccc(F)cc2)CC1,3.16%
8,O=C(Nc1ccc(Cl)cc1)Nc1cccc(-c2ccc(-c3nc4ccccc4[nH]3)cc2)c1,1.83%
9,CS(=O)(=O)CCNCc1nc(-c2ccc3c(Nc4ccc(Oc5ccccn5)cc4)ccnc3c2)cs1,4.96%
10,O=C(NC1CCCCC1)c1ccc(O)c(-c2cccc(C(F)(F)F)c2)c1,2%
11,Cc1[nH]c(C)c(-c2ccc(-c3ccccc3F)nc2)c(=O)c1Br,4.24%
12,O=C(NCCN1CCOCC1)c1csc(C2CCCN(C(=O)c3ccc(O)c(-c4cc(Cl)cc(Cl)c4)c3)C2)n1 (stereo not drawn),1.79%
13,COc1ccc2nccc(NC(=O)N3CCC(NCc4cc5c(F)ccc(F)c5[nH]4)CC3)c2n1,19.2%
14,CN(Cc1cccc(F)c1)C1CCCN(c2cc(NC(=O)c3ccccc3)ccn2)C1 (stereo not drawn),4.07%
15,O=C(CCCc1ccccc1)Nc1cccc(N2CCC(N3CCN(c4ccccc4O)CC3)CC2)c1,7.32%
16,Cc1cnc(N2CCN(CC3CCN(C)CC3)CC2)nc1Oc1ccc(-n2ccnc2)cc1,3.96%
17,Brc1ccccc1CNc1ccnc(NCCn2ccnc2)n1,0.05%
18,Cc1nc(-c2cccc(C(=O)N(Cc3cncn3Cc3cccc(C(F)(F)F)c3)CC3CC3)c2)cs1,4.67%
19,c1ccc(C2CCC(N3CCC(N4CCN(c5ccccc5)CC4)CC3)CC2)cc1 (stereo not drawn),7.92%
20,O=C(/C=C/c1ccc([N+](=O)[O-])cc1)N1CCC(CCN2CCC(c3c[nH]c4ccccc34)CC2)CC1,3.09%

row,SMILES,inhibition
1,Cc1cc(N2CCCC2)nc(Nc2ccc(NC(=O)c3ccccc3)cc2)n1,6.69%
2,Clc1ccc(Cc2nc3ccccc3[nH]2)cc1Cl,4.08%
3,COc1cc(OC)c(NC(=O)Nc2ccnc3ccccc23)cc1Cl,8.9%
4,N#Cc1c(N2CCN(c3ccc(F)cc3)CC2)nc(N)c2c(N)nc3c(c12)CC(=O)N3C1CC1,5.18%
5,Cc1ccc(CNC(=O)[C@H](CC(C)C)Nc2cc(C)nc(NCc3ccccc3C)n2)cc1,4.62%
6,CN1CCN(c2cccc(-c3nnc(-c4cccc(OCC(=O)NCc5ccc(C(F)(F)F)cc5)c4)o3)c2)CC1,1.65%
7,O=C(CCNc1ccnc(NCCc2ccc(F)cc2)n1)Nc1ccccc1,4.56%
8,COc1ccc(-c2cncc3ccc(C(=O)NCc4ccncc4)nc23)cc1,4.27%
9,CCCCC(NCC)c1ccc(OCCOc2ccc(C(CCCC)NCC)cc2)cc1 (stereo not drawn),41.5%
10,O=C(Nc1ccc(OC2CCN(Cc3ccc(F)cc3)C2)c(Cl)c1)c1ccccc1 (stereo not drawn),9.58%
11,Fc1ccc2[nH]c3c(NCCCN4CCOCC4)ncnc3c2c1,0.7%
12,CCc1c[nH]c2c(N3CCCC3=O)cc(C(=O)N[C@@H](Cc3ccccc3)[C@H](O)CNC(C)(C)c3cccc(C(F)(F)F)c3)cc12,-2.43%
13,CC(=O)Nc1ccc(CN(Cc2cccc(OC(C)(C)C)c2)Cc2ccc3c(c2)OCCO3)cc1,2.67%
14,Cc1ccc(OC2CCN(c3ccc(C(=O)NC4CC4)cn3)CC2)cc1,2.06%
15,Cc1cccc(-c2nc3[nH]c(=O)cc(NC(=O)C(C)C)n3n2)c1,-2.49%
16,Cc1ccccc1N1CCN(c2ccc(C(=O)Nc3ccccc3)cn2)CC1,7.8%
17,Cn1cncc1C(=O)Nc1cccc(-c2cccc(-c3nc4cc(F)ccc4[nH]3)c2)c1,3.24%
18,CN(C)c1ccc(CN2CCC(NC(=O)c3ccc(-c4cccc(F)c4)s3)CC2)cc1,5.36%
19,Cc1cccc(NC(c2cccs2)c2c(NC(=O)c3ccccc3)sc(C)c2C)n1 (stereo not drawn),3.93%

# Target: Glucose transporter (Leishmania mexicana) (UniProt O61059)
# Assay: ST_JUDE_LEISH: Cytotoxicity at 2uM final concentration against transgenic Leishmania Mexicana promastigotes LmGT2 that are glucose transport deficient and complemented with the L. Mexicana glucose transporter 2. Activity is measured by DNA content using SYBR green in vitro
# Type: functional
row,SMILES,inhibition
1,Fc1ccccc1C=NNc1ccnc2cc(Cl)ccc12,6.07%
2,N#Cc1ccc(-c2ccc(C(=O)NCCCCN3CCC(n4cnc5ccccc54)CC3)cc2)cc1,5.28%
3,COC(=O)Cn1c(C2CCN(CC3CCN(C(=O)/C=C/c4ccc(Cl)c(Cl)c4)CC3)CC2)nc2ccccc21,2.04%
4,c1ccc(-c2[nH]c3ccccc3c2CN2CCC(N3CCCCC3)CC2)nc1,-1.64%
5,Cc1ccc(CNC(=O)c2ccc(CN3CCCN(Cc4ccsc4)CC3)cc2)cc1,2.87%
6,CC(C)CCN1CCC(Oc2ccc(NC(=O)c3ccc(F)cc3)cc2Cl)CC1,0.92%
7,O=C(/C=C/c1ccc(Cl)c(Cl)c1)NCCCCCN1CCC(NC(=O)c2ccc(F)cc2)CC1,5.01%
8,O=C(Nc1ccc(Cl)cc1)Nc1cccc(-c2ccc(-c3nc4ccccc4[nH]3)cc2)c1,1.94%
9,CS(=O)(=O)CCNCc1nc(-c2ccc3c(Nc4ccc(Oc5ccccn5)cc4)ccnc3c2)cs1,2.64%
10,O=C(NC1CCCCC1)c1ccc(O)c(-c2cccc(C(F)(F)F)c2)c1,1.27%
11,Cc1[nH]c(C)c(-c2ccc(-c3ccccc3F)nc2)c(=O)c1Br,1.41%
12,O=C(NCCN1CCOCC1)c1csc(C2CCCN(C(=O)c3ccc(O)c(-c4cc(Cl)cc(Cl)c4)c3)C2)n1 (stereo not drawn),1.85%
13,COc1ccc2nccc(NC(=O)N3CCC(NCc4cc5c(F)ccc(F)c5[nH]4)CC3)c2n1,22.6%
14,CN(Cc1cccc(F)c1)C1CCCN(c2cc(NC(=O)c3ccccc3)ccn2)C1 (stereo not drawn),3.71%
15,O=C(CCCc1ccccc1)Nc1cccc(N2CCC(N3CCN(c4ccccc4O)CC3)CC2)c1,7.72%
16,Cc1cnc(N2CCN(CC3CCN(C)CC3)CC2)nc1Oc1ccc(-n2ccnc2)cc1,2.78%
17,Brc1ccccc1CNc1ccnc(NCCn2ccnc2)n1,0.03%
18,Cc1nc(-c2cccc(C(=O)N(Cc3cncn3Cc3cccc(C(F)(F)F)c3)CC3CC3)c2)cs1,4.26%
19,c1ccc(C2CCC(N3CCC(N4CCN(c5ccccc5)CC4)CC3)CC2)cc1 (stereo not drawn),8.3%
20,O=C(/C=C/c1ccc([N+](=O)[O-])cc1)N1CCC(CCN2CCC(c3c[nH]c4ccccc34)CC2)CC1,2.47%

row,SMILES,inhibition
1,Cc1cc(N2CCCC2)nc(Nc2ccc(NC(=O)c3ccccc3)cc2)n1,3.09%
2,Clc1ccc(Cc2nc3ccccc3[nH]2)cc1Cl,4.23%
3,COc1cc(OC)c(NC(=O)Nc2ccnc3ccccc23)cc1Cl,5.83%
4,N#Cc1c(N2CCN(c3ccc(F)cc3)CC2)nc(N)c2c(N)nc3c(c12)CC(=O)N3C1CC1,13.5%
5,Cc1ccc(CNC(=O)[C@H](CC(C)C)Nc2cc(C)nc(NCc3ccccc3C)n2)cc1,3.14%
6,CN1CCN(c2cccc(-c3nnc(-c4cccc(OCC(=O)NCc5ccc(C(F)(F)F)cc5)c4)o3)c2)CC1,2.47%
7,O=C(CCNc1ccnc(NCCc2ccc(F)cc2)n1)Nc1ccccc1,3.24%
8,COc1ccc(-c2cncc3ccc(C(=O)NCc4ccncc4)nc23)cc1,2.69%
9,CCCCC(NCC)c1ccc(OCCOc2ccc(C(CCCC)NCC)cc2)cc1 (stereo not drawn),106%
10,O=C(Nc1ccc(OC2CCN(Cc3ccc(F)cc3)C2)c(Cl)c1)c1ccccc1 (stereo not drawn),4.94%
11,Fc1ccc2[nH]c3c(NCCCN4CCOCC4)ncnc3c2c1,-0.69%
12,CCc1c[nH]c2c(N3CCCC3=O)cc(C(=O)N[C@@H](Cc3ccccc3)[C@H](O)CNC(C)(C)c3cccc(C(F)(F)F)c3)cc12,-0.27%
13,CC(=O)Nc1ccc(CN(Cc2cccc(OC(C)(C)C)c2)Cc2ccc3c(c2)OCCO3)cc1,6.39%
14,Cc1ccc(OC2CCN(c3ccc(C(=O)NC4CC4)cn3)CC2)cc1,1.55%
15,Cc1cccc(-c2nc3[nH]c(=O)cc(NC(=O)C(C)C)n3n2)c1,-1.3%
16,Cc1ccccc1N1CCN(c2ccc(C(=O)Nc3ccccc3)cn2)CC1,3.84%
17,Cn1cncc1C(=O)Nc1cccc(-c2cccc(-c3nc4cc(F)ccc4[nH]3)c2)c1,1.75%
18,CN(C)c1ccc(CN2CCC(NC(=O)c3ccc(-c4cccc(F)c4)s3)CC2)cc1,1.82%
19,Cc1cccc(NC(c2cccs2)c2c(NC(=O)c3ccccc3)sc(C)c2C)n1 (stereo not drawn),2.13%
